The record followed here is PubChem BioAssay.

Structures are written as SMILES. Results filed as inconclusive are left out. Activity calls are given as the source filed them.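 Rule for the calls, unless noted: active = binding below the plate cutoff, the plate median minus 3 SD, with a reading above zero; inconclusive = below the plate cutoff but reading exactly zero; inactive = the rest.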

Test [1] is described as follows: yeast TOR pathway RPL19A-GFP modulators, primary screen, cell-based, S. cerevisiae, multiplex flow cytometry (AID 1862; in the data active = percent of DMSO control GFP below about 86%;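 note: lower values mimic rapamycin by blocking the RPL19A rise seen in DMSO cells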). The following applies: S. cerevisiae RPL19A-GFP strain, flow cytometry fluorescence, 3 h; at 10 µM; stronger effect = lower value.
The nature of test [2]: modulators of MEP2-GFP levels in yeast, primary screen, S. cerevisiae, multiplex flow cytometry (AID 1867;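 active = GFP response, as percent of the DMSO control, above the screen-wide mean plus 3 SD, about 139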;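 note: median GFP channel fluorescence of barcode-gated MEP2-GFP cells measured by flow cytometry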). The following applies: S. cerevisiae MEP2-GFP strain, 3 h, at 10 µM, stronger effect = higher value, 100% means same as DMSO wells.
Test [3] is described as follows: modulators of CIT2-GFP expression in yeast, primary screen, S. cerevisiae, GFP fusion, multiplex flow cytometry (AID 1870;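 active = percent response above a set limit, the screen-wide mean plus 3 SD, cut at about 130% in these data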;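 note: barcoded CIT2-GFP strain pooled with four other GFP strains with rapamycin as positive control; median GFP fluorescence per well over plate mean of DMSO wells so 100% = DMSO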). As to conditions: 3 h, at 10 µM, stronger effect = higher value.
Test [4] in a line: modulators of LAP4-GFP expression in yeast, primary screen, S. cerevisiae, multiplex flow cytometry (AID 1873;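 active = GFP signal, as percent of the solvent control, above the screen mean plus 3 SD, about 149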). The following applies: 3 h, at 10 µM, stronger effect = higher value.
The nature of test [5]: modulators of AGP1-GFP expression in yeast TOR pathway, primary screen, cell-based, multiplex flow cytometry, S. cerevisiae (AID 1887;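 active = GFP signal above the screen-wide mean plus 3 SD, that is over about 124.5% of the solvent control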;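 note: AGP1-GFP fusion strain of S. cerevisiae within a five-strain barcoded multiplex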). As to conditions: 3 h, at 10 µM, stronger effect = higher value.
Test [6] in a line: inhibitors of CD8+ T cell-vesicle binding, pilot screen, LFA-1/ICAM-1 modulator project, MLPCN validation set, flow cytometry (AID 2523;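 active = response below a set limit, under 55% cells CD8-positive and vesicle-bound, and CD8 cells' 90th-percentile brightness under 279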;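 for vesicle binding response: mean PE anti-B7-1 fluorescence of CD8+ cells relative to row control; 100% = QL9-loaded vesicles with DMSO vehicle in the same plate row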). As to conditions: 2C mouse CD8+ T cells, at 7 µM, stronger effect = lower value; double positive events: measured here: CD8+/vesicle+ event percentage.
The target of test [7] is Integrin beta-1 (Homo sapiens) + Integrin alpha-4 (Homo sapiens) (UniProt P13612+P05556). The experiment in a line: inhibition of HUTS-21 binding to VLA-4, pilot screen, VLA-4 allosteric modulator project, U937 cells, HUTS-21 mAb, flow cytometry, validation set (AID 2674;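 active = inhibition above 50%, about 3 SD of the validation set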;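 note: antibody binding induced by the VLA-4 ligand LDV present at three times its Kd; 0% = LDV ligand with antibody and no compound and 100% = antibody without LDV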). The following applies: HUTS-21 LIBS mAb binding, at 6.7 µM, stronger effect = higher value, binding induced by LDV ligand.

Test [8] can be described thus: superoxide lowering in aged yeast cells, pilot screen, validation compound set (AID 2706;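 active = superoxide response below 65% of plate, a cut near 3 SD across the whole screen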;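 note: yeast exposed to compound for one week at 30 degrees C before staining; 100% = mean of all compound wells on the same plate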). As to conditions: S. cerevisiae aging, superoxide DHE fluorescence; at 10 µM; stronger effect = lower value.
Test [9] has as its target Beta-adrenergic receptor kinase 1 (Homo sapiens) (UniProt P25098). The experiment in a line: GRK2 binders displacing RNA aptamer, biochemical, validation, human GRK2, bead flow cytometry (AID 488806;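 active = aptamer binding inhibition above 30%, about 3 SD of noise from non-fluorescent compounds; inactive = inhibition at or below 30%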). The following applies: bead-bound GRK2, FAM-aptamer displacement, at 10 µM, stronger effect = higher value.
Test [10] addresses Beta-2 adrenergic receptor (Homo sapiens) (UniProt P07550). The test can be described thus: beta2AR agonists driving receptor internalization, pilot screen, cell-based, FAP fluorogen, flow cytometry, validation set (AID 504459;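 active = percent response above 42, roughly 3 SD of non-fluorescent test compounds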;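 note: agonist-driven loss of surface beta2AR via internalization measured by FAP dye flow cytometry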). The following applies: Am2.2-beta2AR cells, FAP surface receptor flow cytometry; at 10 µM; stronger effect = higher value.
For test [11], the target named is AP-2 complex subunit beta (Homo sapiens) (UniProt P63010). The test can be described thus: inhibitors of arrestin peptide binding to AP2, pilot screen, biochemical, validation set, GST-AP2 beads, flow cytometry (AID 504541;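 active = inhibition above 54%, about 3 SD of non-fluorescent compounds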;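 note: AP2 carries R879A mutation and is captured from E. coli lysate; bead-bound FITC arrestin peptide fluorescence measuring arrestin peptide binding to AP2; 0% = DMSO wells and 100% = excess unlabeled arrestin peptide control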). The following applies: FITC arrestin peptide, at 10 µM, stronger effect = higher value, AP2 beta2 appendage fragment, R879A mutant.
A short description of test [12]: yeast V-ATPase proton transport modulators, S. cerevisiae, pHLuorin, HTS validation (AID 504600; in the data active = response above about 15%;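 note: plate controls were DMSO for no effect and reference compound for full effect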). As to conditions: S. cerevisiae pHLuorin cytosolic pH, at 10 µM, stronger effect = higher value.
For test [13], the system named is anti-desmoglein-3 scFv antibody binding to human DSG3. The test can be described thus: inhibitors of anti-DSG3 scFv binding to DSG3, pilot screen, biochemical, validation compound set, bead-based, flow cytometry (AID 588368).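 Note: signal is the median channel fluorescence of bead-bound GFP antibody.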 The following applies: Protein G beads, DSG3-Fc, scFv-GFP binding, at 10 µM, stronger effect = lower value.
Test [14] is described as follows: inhibitors of fungal efflux pumps CDR1, CDR2, MDR1, pilot screen, validation compound set, multiplex, phenotypic (AID 588506;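 active = efflux inhibition above 0.42, the validation set average plus 4 SD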;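 note: Nile Red retained in cells so higher fluorescence means more efflux inhibition; 0 = negative control wells and 1 = enniatin B 25 µM full block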). As to conditions: S. cerevisiae pump-expressing triplex, Nile Red efflux flow cytometry; at 10 µM; stronger effect = higher value; the pumps come from Candida albicans.
In test [15] the target is ATP-binding cassette sub-family B member 6 (Homo sapiens) (UniProt Q9NP58). The test can be described thus: ABCB6 transporter inhibitors, pilot screen, K562-ABCB6 cells, flow cytometry, validation set (AID 588550;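 active = inhibition above the screen-wide mean plus 3 SD, about 51%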;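 note: 0% = DMSO wells and 100% = benzethonium chloride 70 µM positive control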). The following applies: K562-ABCB6 porphyrin accumulation, 1 h, at 10 µM, stronger effect = higher value.
The nature of test [16]: promoters of myeloid differentiation in arrested cells, primary screen, cell-based, GFP/MAC1 double positive, flow cytometry, validation set (AID 588685;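 active = differentiation response of at least 50%, scaled between solvent and reference control, from cells with both markers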;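 note: compound exposure lasts four days before antibody staining and flow analysis; 0% = DMSO wells and 100% = 5 µM fulvestrant positive control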). The following applies: ER-HoxA9 marrow cells, stronger effect = higher value, normalized: vehicle 0, fulvestrant 100.

Chain of ATP-binding cassette sub-family B member 6 (Homo sapiens) (Q9NP58 whole entry, looked up): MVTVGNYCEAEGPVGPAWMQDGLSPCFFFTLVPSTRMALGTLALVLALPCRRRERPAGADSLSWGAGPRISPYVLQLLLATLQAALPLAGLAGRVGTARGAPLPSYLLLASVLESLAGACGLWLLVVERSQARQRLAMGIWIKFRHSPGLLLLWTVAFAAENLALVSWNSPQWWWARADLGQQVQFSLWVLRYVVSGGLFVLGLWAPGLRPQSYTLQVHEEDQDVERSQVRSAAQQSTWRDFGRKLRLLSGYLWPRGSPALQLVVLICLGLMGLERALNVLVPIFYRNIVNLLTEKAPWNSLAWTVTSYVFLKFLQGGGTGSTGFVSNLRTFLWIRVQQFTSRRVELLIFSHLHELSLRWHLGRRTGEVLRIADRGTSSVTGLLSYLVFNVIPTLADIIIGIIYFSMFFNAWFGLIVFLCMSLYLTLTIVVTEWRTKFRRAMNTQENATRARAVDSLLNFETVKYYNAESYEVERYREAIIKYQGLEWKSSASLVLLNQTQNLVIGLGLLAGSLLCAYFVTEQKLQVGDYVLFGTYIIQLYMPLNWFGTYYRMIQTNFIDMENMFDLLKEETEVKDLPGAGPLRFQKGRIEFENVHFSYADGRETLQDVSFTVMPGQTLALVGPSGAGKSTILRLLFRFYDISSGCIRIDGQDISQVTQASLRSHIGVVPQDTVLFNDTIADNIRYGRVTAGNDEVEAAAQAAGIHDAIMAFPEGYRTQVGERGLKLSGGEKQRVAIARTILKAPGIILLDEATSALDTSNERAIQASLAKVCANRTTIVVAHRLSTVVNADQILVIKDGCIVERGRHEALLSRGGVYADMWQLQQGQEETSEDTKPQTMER
Chain of AP-2 complex subunit beta (Homo sapiens) (P63010 whole entry, looked up, the tested form may be a part, one chain of several): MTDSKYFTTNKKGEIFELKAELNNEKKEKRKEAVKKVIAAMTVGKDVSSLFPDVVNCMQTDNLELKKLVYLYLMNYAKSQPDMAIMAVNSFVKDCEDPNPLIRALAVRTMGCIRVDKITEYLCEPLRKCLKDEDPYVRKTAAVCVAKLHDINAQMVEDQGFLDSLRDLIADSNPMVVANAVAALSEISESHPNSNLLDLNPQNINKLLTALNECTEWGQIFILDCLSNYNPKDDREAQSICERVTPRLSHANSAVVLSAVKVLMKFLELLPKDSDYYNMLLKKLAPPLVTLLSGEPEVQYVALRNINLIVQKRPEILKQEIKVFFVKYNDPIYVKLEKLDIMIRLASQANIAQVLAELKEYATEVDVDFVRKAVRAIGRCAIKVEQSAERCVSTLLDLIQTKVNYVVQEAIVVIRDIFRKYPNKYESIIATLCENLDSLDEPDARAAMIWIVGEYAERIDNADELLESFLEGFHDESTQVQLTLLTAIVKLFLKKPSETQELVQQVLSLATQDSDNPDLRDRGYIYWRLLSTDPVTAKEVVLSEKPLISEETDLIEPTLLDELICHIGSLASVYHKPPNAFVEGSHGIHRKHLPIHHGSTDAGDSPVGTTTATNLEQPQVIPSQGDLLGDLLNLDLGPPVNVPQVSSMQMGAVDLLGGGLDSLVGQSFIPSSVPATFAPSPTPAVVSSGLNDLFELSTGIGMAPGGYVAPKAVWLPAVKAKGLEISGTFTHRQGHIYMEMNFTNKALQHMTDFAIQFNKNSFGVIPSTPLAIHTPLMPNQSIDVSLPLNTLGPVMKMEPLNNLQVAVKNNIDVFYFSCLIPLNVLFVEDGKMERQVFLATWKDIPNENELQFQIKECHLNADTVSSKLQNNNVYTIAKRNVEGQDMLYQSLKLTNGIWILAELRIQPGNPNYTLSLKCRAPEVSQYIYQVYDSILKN
Chain of Beta-2 adrenergic receptor (Homo sapiens) (P07550 whole entry, looked up): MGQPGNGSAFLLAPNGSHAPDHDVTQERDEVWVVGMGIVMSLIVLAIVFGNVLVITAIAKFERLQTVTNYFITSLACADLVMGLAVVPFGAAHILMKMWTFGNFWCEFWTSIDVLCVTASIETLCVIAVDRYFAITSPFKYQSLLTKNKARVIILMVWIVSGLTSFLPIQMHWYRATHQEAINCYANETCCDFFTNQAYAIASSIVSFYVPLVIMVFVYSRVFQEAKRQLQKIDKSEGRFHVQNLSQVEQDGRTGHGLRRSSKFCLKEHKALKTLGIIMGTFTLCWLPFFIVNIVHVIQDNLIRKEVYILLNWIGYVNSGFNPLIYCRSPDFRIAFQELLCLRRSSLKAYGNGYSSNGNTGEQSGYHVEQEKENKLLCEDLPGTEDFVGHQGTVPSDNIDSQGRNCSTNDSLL
Chain of Beta-adrenergic receptor kinase 1 (Homo sapiens) (P25098 whole entry, looked up): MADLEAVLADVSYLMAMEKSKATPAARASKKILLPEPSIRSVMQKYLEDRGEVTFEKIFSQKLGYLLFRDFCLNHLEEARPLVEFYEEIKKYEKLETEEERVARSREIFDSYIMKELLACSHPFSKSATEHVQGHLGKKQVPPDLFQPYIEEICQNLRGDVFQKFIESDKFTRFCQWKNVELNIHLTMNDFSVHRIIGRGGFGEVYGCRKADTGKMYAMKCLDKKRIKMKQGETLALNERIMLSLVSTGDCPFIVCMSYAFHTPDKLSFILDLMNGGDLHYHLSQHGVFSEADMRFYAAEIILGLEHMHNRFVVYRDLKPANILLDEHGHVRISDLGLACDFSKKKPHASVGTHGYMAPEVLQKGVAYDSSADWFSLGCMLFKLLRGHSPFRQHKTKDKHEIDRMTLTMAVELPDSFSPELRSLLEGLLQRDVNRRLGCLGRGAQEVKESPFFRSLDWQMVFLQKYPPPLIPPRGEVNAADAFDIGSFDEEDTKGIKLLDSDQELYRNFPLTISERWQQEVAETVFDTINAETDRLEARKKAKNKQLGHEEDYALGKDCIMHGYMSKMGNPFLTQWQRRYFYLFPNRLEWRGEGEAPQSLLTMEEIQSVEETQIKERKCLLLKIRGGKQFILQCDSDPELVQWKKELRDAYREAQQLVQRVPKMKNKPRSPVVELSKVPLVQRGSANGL
Chain of Integrin beta-1 (Homo sapiens) + Integrin alpha-4 (Homo sapiens) (P05556 whole entry, looked up): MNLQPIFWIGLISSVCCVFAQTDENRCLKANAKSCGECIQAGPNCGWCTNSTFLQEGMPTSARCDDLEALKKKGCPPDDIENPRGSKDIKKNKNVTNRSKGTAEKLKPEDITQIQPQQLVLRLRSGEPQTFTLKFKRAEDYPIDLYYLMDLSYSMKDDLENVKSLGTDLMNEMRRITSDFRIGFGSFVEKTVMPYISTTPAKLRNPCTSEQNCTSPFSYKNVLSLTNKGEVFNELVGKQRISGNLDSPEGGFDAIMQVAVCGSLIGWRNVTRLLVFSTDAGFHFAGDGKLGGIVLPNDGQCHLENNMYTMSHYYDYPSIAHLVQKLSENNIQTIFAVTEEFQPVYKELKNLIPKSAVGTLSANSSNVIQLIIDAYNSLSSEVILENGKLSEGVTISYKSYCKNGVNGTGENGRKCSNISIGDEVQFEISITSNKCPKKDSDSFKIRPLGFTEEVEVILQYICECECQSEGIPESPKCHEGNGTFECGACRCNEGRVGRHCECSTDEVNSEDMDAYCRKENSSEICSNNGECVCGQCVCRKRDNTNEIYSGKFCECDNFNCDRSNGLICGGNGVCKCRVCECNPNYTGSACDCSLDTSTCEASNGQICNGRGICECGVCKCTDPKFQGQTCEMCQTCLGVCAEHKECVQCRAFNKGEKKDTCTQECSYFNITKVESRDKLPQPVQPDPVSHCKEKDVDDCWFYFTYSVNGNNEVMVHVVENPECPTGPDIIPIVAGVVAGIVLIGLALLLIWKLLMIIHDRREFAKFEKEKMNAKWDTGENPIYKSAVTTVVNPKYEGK
Chain of Integrin beta-1 (Homo sapiens) + Integrin alpha-4 (Homo sapiens) (P13612 whole entry, looked up): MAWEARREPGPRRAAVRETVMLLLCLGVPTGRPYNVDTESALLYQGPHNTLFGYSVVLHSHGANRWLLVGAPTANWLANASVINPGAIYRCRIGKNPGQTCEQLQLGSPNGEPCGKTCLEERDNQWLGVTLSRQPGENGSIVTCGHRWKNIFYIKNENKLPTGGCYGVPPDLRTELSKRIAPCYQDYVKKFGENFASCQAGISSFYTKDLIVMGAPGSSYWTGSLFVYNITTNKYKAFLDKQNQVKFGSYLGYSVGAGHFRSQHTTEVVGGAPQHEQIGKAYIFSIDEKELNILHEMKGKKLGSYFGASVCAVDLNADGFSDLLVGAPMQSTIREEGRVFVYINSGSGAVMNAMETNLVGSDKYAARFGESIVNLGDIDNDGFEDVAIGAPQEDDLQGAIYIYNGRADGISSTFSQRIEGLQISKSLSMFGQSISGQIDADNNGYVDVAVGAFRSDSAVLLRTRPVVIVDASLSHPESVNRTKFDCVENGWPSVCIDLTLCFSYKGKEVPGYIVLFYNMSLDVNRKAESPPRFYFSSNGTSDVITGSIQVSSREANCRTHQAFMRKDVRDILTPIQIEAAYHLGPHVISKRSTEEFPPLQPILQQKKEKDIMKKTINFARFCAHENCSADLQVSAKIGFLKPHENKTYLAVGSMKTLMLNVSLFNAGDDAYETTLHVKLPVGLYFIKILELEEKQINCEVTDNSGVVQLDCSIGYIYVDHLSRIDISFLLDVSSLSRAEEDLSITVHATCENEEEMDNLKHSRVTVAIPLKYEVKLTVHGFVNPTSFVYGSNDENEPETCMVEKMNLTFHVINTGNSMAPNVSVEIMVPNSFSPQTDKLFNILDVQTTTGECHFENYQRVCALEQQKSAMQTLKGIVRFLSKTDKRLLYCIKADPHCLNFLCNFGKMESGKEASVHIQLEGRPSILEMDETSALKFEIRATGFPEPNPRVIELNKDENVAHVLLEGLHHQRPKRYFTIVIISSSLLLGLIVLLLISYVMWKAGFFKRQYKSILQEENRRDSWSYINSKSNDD

Regarding `O=C(CCSc1ccccc1)N1CCCC1`, in [1], the percent of DMSO control GFP was 109% (inactive). The GFP response vs DMSO in test [2] is 109% (inactive); in [4], 104% (inactive). The percent response of DMSO control in test [3] is 104% (inactive). Further, the GFP response, % of DMSO in test [5] was 112% (inactive). The double positive events in test [6] was 67.6%. Further, the vesicle binding response in test [6] is 193% (inactive). For the same molecule, the figures for the inhibition in test [7], in [11] and in test [15] were 3.98% (inactive), 33.8% (inactive) and 5% (inactive), respectively. The superoxide response (% of plate) in test [8] is 109% (inactive). Besides, in test [9], the aptamer binding inhibition is 5% (inactive). Besides, the figures for the response in test [10] and in test [12] were -4.18% (inactive) and -0.71% (inactive), respectively. Moreover, the binding (% of control) in [13] was 91.3% (inactive). The efflux inhibition (fraction of control) in test [14] was -0.15 (inactive). Also, the differentiation response in test [16] was -0.36% (inactive).
With `COc1ccc(-c2[nH]ncc2CN(C)C(C)c2ccon2)c(OC)c1` (stereo not given), in [1], the percent of DMSO control GFP was 92.4% (inactive). Also, the results for the GFP response vs DMSO in test [2] and in test [4] were 137% (inactive) and 78.7% (inactive), respectively. In addition, the percent response of DMSO control in test [3] was 106% (inactive). The GFP response, % of DMSO in [5] was 91% (inactive). The same molecule had a double positive events in test [6] of 61.9%. Also, the vesicle binding response in test [6] is 143% (inactive). The inhibition in test [7] was 10.3% (inactive); in test [11], 8% (inactive); in test [15], 11% (inactive). In addition, the superoxide response (% of plate) in test [8] is 99.7% (inactive). For the same molecule, the aptamer binding inhibition in test [9] was 2% (inactive). The response in test [10] is -3.13% (inactive); in [12], -3.5% (inactive). Also, in [13], the binding (% of control) was 105% (inactive). Also, the efflux inhibition (fraction of control) in [14] was 0.01 (inactive). For the same molecule, the differentiation response in [16] is -4.91% (inactive).
Consider `COc1cc(NS(=O)(=O)c2ccc(N)cc2)nc(OC)n1`, for which the percent of DMSO control GFP in test [1] is 98.8% (inactive). Also, the GFP response vs DMSO in test [2] is 102% (inactive); in [4] it was 96.5% (inactive). Also, in test [3], the percent response of DMSO control is 105% (inactive). In addition, the GFP response, % of DMSO in test [5] was 98.2% (inactive). Besides, in test [6], the double positive events came out at 60.1%. Besides, in test [6], the vesicle binding response is 102% (inactive). The inhibition is -1.74% (inactive) in test [7], 18.1% (inactive) in [11] and -1% (inactive) in test [15]. For the same molecule, the superoxide response (% of plate) in test [8] was 113% (inactive). Besides, the aptamer binding inhibition in test [9] was 3% (inactive). In addition, the response in [10] was 1.82% (inactive); in test [12], 0.53% (inactive). Also, in [13], the binding (% of control) is 96.4% (inactive). Further, the efflux inhibition (fraction of control) in test [14] was 0.01 (inactive). Further, in [16], the differentiation response is 14.9% (inactive).
Regarding `CCOC(=O)C1CCCN(Cc2nc(Cc3cccc(F)c3)no2)C1` (stereo not given), the percent of DMSO control GFP in test [1] is 99.1% (inactive). The results for the GFP response vs DMSO in test [2] and in test [4] were 92.6% (inactive) and 94.8% (inactive), respectively. Besides, the percent response of DMSO control in test [3] is 92.4% (inactive). Further, the GFP response, % of DMSO in test [5] was 87.2% (inactive). Also, the double positive events in [6] was 58.5%. Also, the vesicle binding response in [6] is 172% (inactive). Moreover, the values for the inhibition in [7], in test [11] and in test [15] were 5.61% (inactive), 3.77% (inactive) and 10% (inactive), respectively. The superoxide response (% of plate) in [8] was 90.5% (inactive). For the same molecule, the aptamer binding inhibition in [9] is -1% (inactive). The response is 20.7% (inactive) in [10] and -3.88% (inactive) in [12]. Further, the binding (% of control) in test [13] was 106% (inactive). Further, the efflux inhibition (fraction of control) in [14] is 0.1 (inactive). The differentiation response in test [16] is 8.59% (inactive).
Turning to `Cc1ccc(C2CC(=O)C(C=NCCN3CCN(CC(=O)Nc4cc(C)cc(C)c4)CC3)=C(O)C2)cc1` (stereo not given), in test [1], the percent of DMSO control GFP is 103% (inactive). Moreover, the results for the GFP response vs DMSO in [2] and in [4] were 103% (inactive) and 108% (inactive), respectively. Besides, the percent response of DMSO control in test [3] was 97.6% (inactive). In addition, the GFP response, % of DMSO in test [5] is 105% (inactive). The molecule also gave a double positive events in test [6] of 60.5%. For the same molecule, the vesicle binding response in test [6] is 196% (inactive). For the same molecule, the figures for the inhibition in test [7], in test [11] and in test [15] were -17.2% (inactive), -1.73% (inactive) and 13% (inactive), respectively. In addition, the superoxide response (% of plate) in [8] is 102% (inactive). Further, the aptamer binding inhibition in test [9] was -3% (inactive). Also, the response was -1.95% (inactive) in test [10] and -0.35% (inactive) in [12]. Also, the binding (% of control) in test [13] is 103% (inactive). In addition, in test [14], the efflux inhibition (fraction of control) was -0.05 (inactive). Also, in [16], the differentiation response was -16.3% (inactive).
